# Measurements as given in PubChem BioAssay AID1159580 (chemical genetic matrix, 2015).
# Hit rate of the full screen: of about 5,500 compounds, about 2,000 (36%) were called active. Roughly 18% stayed inconclusive and do not appear here. Some of the results follow. Values without a mark were called inactive. No stated cut-off is given here; in the data, active means normalized growth mostly below about 0.91 (no sharp cut-off); inconclusive means no clear call, values can overlap the other calls; inactive means mostly above about 0.92.
# Assay: chemical genetic growth profiling, strain panel (AID 1159580);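 further: tested at 20 µM; growth read once vehicle control cultures reached saturation at 30 °C; 1 = growth at the plate median or of vehicle wells; lower values mean less growth of the strain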
# Conditions: S. cerevisiae deletion strains, growth OD
# [1] = locus YAL013W, strain DEP1, hits give low values
# [2] = locus YBR229C, strain ROT2, hits give low values
# [3] = locus YCL061C, strain MRC1, hits give low values
# [4] = locus YDL101C, strain DUN1, hits give low values
# [5] = locus YDR150W, strain NUM1, hits give low values
# [6] = locus YEL061C, strain CIN8, hits give low values
# [7] = locus YGR078C, strain PAC10, hits give low values
# [8] = locus YHR030C, strain SLT2, hits give low values
# [9] = locus YHR087W, strain rtc3, hits give low values
# [10] = locus YJR043C, strain POL32, hits give low values
# [11] = locus YJR075W, strain HOC1, hits give low values
# [12] = locus YLR039C, strain RIC1, hits give low values
# [13] = locus YLR058C, strain SHM2 (second series), hits give low values
# [14] = locus YLR085C, strain ARP6, hits give low values
# [15] = locus YLR262C, strain YPT6, hits give low values
# [16] = locus YML094W, strain GIM5, hits give low values
# [17] = locus YMR219W, strain ESC1, hits give low values
# [18] = locus YMR263W, strain SAP30, hits give low values
# [19] = locus YNL153C, strain GIM3, hits give low values
# [20] = locus YNL298W, strain CLA4 (second series), hits give low values
# [21] = locus YNL322C, strain KRE1, hits give low values
# [22] = locus YNR030W, strain Alg12, hits give low values
# [23] = locus YOL006C, strain TOP1, hits give low values
# [24] = locus YPL055C, strain LGE1, hits give low values
# [25] = locus YPL241C, strain CIN2, hits give low values
# [26] = locus YPR135W, strain CTF4, hits give low values
smiles,measurement,setting,value
CSc1nnnn1-c1c(C)cccc1C,normalized growth,[1],0.998
same,normalized growth,[2],0.973
same,normalized growth,[3],0.996
same,normalized growth,[4],1.02
same,normalized growth,[5],1.02
same,normalized growth,[6],0.972
same,normalized growth,[7],0.982
same,normalized growth,"locus YGR229C, strain SMI1, hits give low values",0.966
same,normalized growth,[8],0.96
same,normalized growth,[9],0.988
same,normalized growth,"locus YJL187C, strain SWE1, hits give low values",0.979
same,normalized growth,[10],0.982
same,normalized growth,[11],0.998
same,normalized growth,"locus YKL190W, strain CNB1, hits give low values",0.962
same,normalized growth,[12],0.969
same,normalized growth,[13],0.972
same,normalized growth,[14],0.999
same,normalized growth,[15],0.936
same,normalized growth,[16],1.08
same,normalized growth,[17],0.983
same,normalized growth,[18],1
same,normalized growth,[19],0.998
same,normalized growth,[20],0.984
same,normalized growth,[21],0.984
same,normalized growth,[22],1
same,normalized growth,[23],0.944
same,normalized growth,[24],1.01
same,normalized growth,[25],0.936
same,normalized growth,[26],1.01
O=C(CSc1nnnn1-c1ccccc1)c1ccccc1,normalized growth,"locus YAR019C, strain CDC15, hits give low values",0.96
same,normalized growth,"locus YBL105C, strain PKC1, hits give low values",0.958
same,normalized growth,"locus YBR135W, strain CKS1, hits give low values",0.958
same,normalized growth,"locus YBR136W, strain MEC1, hits give low values",0.955
same,normalized growth,"locus YBR160W, strain CDC28, hits give low values",0.957
same,normalized growth,"locus YDL017W, strain CDC7, hits give low values",0.962
same,normalized growth,"locus YDL028C, strain MPS1, hits give low values",0.949
same,normalized growth,[4],0.983
same,normalized growth,"locus YDL108W, strain KIN28, hits give low values",0.947
same,normalized growth,"locus YDL132W, strain cdc53, hits give low values",0.954
same,normalized growth,"locus YDL214C, strain PRR2, hits give low values",0.734
same,normalized growth,"locus YDR052C, strain DBF4, hits give low values",0.966
same,normalized growth,"locus YDR054C, strain cdc34, hits give low values",0.908
same,normalized growth,"locus YDR226W, strain ADK1, hits give low values",0.959
same,normalized growth,"locus YDR477W, strain SNF1, hits give low values",0.663 (active)
same,normalized growth,"locus YER123W, strain YCK3, hits give low values",0.677
same,normalized growth,"locus YER133W, strain GLC7, hits give low values",0.775
same,normalized growth,"locus YFL009W, strain cdc4, hits give low values",0.949
same,normalized growth,"locus YFL029C, strain CAK1, hits give low values",0.949
same,normalized growth,"locus YFR003C, strain YPI1, hits give low values",0.96
same,normalized growth,"locus YFR019W, strain FAB1, hits give low values",0.752 (active)
same,normalized growth,"locus YFR028C, strain CDC14, hits give low values",0.959
same,normalized growth,"locus YGR040W, strain KSS1, hits give low values",0.655 (active)
same,normalized growth,"locus YGR052W, strain FMP48, hits give low values",0.587 (active)
same,normalized growth,"locus YGR092W, strain DBF2, hits give low values",0.431 (active)
same,normalized growth,[8],0.397 (active)
same,normalized growth,"locus YHR079C, strain IRE1, hits give low values",0.437 (active)
same,normalized growth,"locus YHR082C, strain KSP1, hits give low values",0.698
same,normalized growth,"locus YHR205W, strain SCH9, hits give low values",0.661
same,normalized growth,"locus YIL147C, strain SLN1, hits give low values",0.948
same,normalized growth,"locus YJL095W, strain BCK1, hits give low values",0.415 (active)
same,normalized growth,"locus YJL128C, strain PBS2, hits give low values",0.948
same,normalized growth,"locus YJL157C, strain FAR1, hits give low values",0.664 (active)
same,normalized growth,"locus YJR016C, strain ILV3, hits give low values",0.965
same,normalized growth,"locus YJR066W, strain TOR1 (second series), hits give low values",0.182 (active)
same,normalized growth,"locus YJR066W, strain TOR1, hits give low values",0.486
same,normalized growth,"locus YKL048C, strain ELM1, hits give low values",0.799 (active)
same,normalized growth,"locus YKL067W, strain YNK1, hits give low values",0.662 (active)
same,normalized growth,"locus YKL101W, strain HSL1, hits give low values",0.641 (active)
same,normalized growth,"locus YKL193C, strain SDS22, hits give low values",0.952
same,normalized growth,"locus YKL203C, strain TOR2, hits give low values",0.573 (active)
same,normalized growth,"locus YLR113W, strain HOG1, hits give low values",0.618 (active)
same,normalized growth,"locus YLR133W, strain CKI1, hits give low values",0.6 (active)
same,normalized growth,"locus YLR403W, strain SFP1, hits give low values",0.663
same,normalized growth,"locus YML070W, strain DAK1, hits give low values",0.608 (active)
same,normalized growth,"locus YMR001C, strain CDC5, hits give low values",0.95
same,normalized growth,"locus YMR205C, strain PFK2 (second series), hits give low values",0.696 (active)
same,normalized growth,"locus YMR277W, strain FCP1, hits give low values",0.946
same,normalized growth,"locus YNL006W, strain LST8, hits give low values",0.951
same,normalized growth,"locus YNL020C, strain ARK1, hits give low values",0.61 (active)
same,normalized growth,"locus YNL161W, strain CBK1, hits give low values",0.965
same,normalized growth,"locus YNL183C, strain NPR1, hits give low values",0.505 (active)
same,normalized growth,"locus YNL207W, strain RIO2, hits give low values",0.93
same,normalized growth,"locus YNL222W, strain SSU72, hits give low values",0.968
same,normalized growth,"locus YNL307C, strain MCK1 (second series), hits give low values",0.259 (active)
same,normalized growth,"locus YOL078W, strain AVO1, hits give low values",0.941
same,normalized growth,"locus YOL136C, strain PFK27, hits give low values",0.529 (active)
same,normalized growth,"locus YOR061W, strain CKA2, hits give low values",0.708
same,normalized growth,"locus YOR119C, strain RIO1, hits give low values",0.61 (active)
same,normalized growth,"locus YOR231W, strain MKK1, hits give low values",0.448 (active)
same,normalized growth,"locus YOR329C, strain SCD5, hits give low values",0.959
same,normalized growth,"locus YPL031C, strain PHO85, hits give low values",0.571 (active)
same,normalized growth,"locus YPL153C, strain RAD53, hits give low values",0.538 (active)
same,normalized growth,"locus YPL204W, strain HRR25, hits give low values",0.524 (active)
same,normalized growth,"locus YPL209C, strain IPL1, hits give low values",0.964
same,normalized growth,"locus YPL256C, strain CLN2, hits give low values",0.758 (active)
same,normalized growth,"locus YPR025C, strain CCL1, hits give low values",0.961
same,normalized growth,"locus YPR106W, strain ISR1, hits give low values",0.972
same,normalized growth,"locus YPR111W, strain DBF20, hits give low values",0.964
same,normalized growth,"strain NNK1, hits give low values",0.973
same,normalized growth,"strain TSCII, hits give low values",0.948
O=C(CSc1nnnn1-c1ccccc1)NC1Cc2ccccc2C1,normalized growth,[1],1.02
same,normalized growth,[2],0.998
same,normalized growth,[3],1.02
same,normalized growth,[4],1
same,normalized growth,"locus YDL134C, strain PPH21, hits give low values",1
same,normalized growth,[5],0.988
same,normalized growth,[6],0.988
same,normalized growth,[7],1.02
same,normalized growth,[8],1.02
same,normalized growth,[9],0.99
same,normalized growth,[10],1.04
same,normalized growth,[11],1.01
same,normalized growth,[12],1.07
same,normalized growth,[13],0.996
same,normalized growth,[14],0.991
same,normalized growth,[15],1.07
same,normalized growth,[16],0.999
same,normalized growth,[17],0.996
same,normalized growth,[18],1
same,normalized growth,"locus YMR307W, strain GAS1, hits give low values",1.06
same,normalized growth,"locus YNL128W, strain TEP1, hits give low values",1
same,normalized growth,[19],1.03
same,normalized growth,[20],1.01
same,normalized growth,[21],0.999
same,normalized growth,[22],0.995
same,normalized growth,[23],0.944
same,normalized growth,[24],0.879
same,normalized growth,[25],0.985
same,normalized growth,[26],1.01
